A selection: hits, their analogues and other compounds. The true share with any hit is near 5.4%.
HSF1 inhib: HSF1 inhibition. NIH3T3-HGL HSE-luciferase, MG132-induced, luminescence 8 h; active compounds read low. AID 2098. activity change, negative = inhibition, % at 7.5 µM (by protocol). actives 0.77% (n = 300,000);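 active = more than half of replicate wells show activity change below -50%, luminescence cut by over half; inconclusive = some wells, but at most half, below -50%; inactive = no replicate well below -50%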;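 also: luciferase reports HSF-1 transcriptional activity via heat shock element; 0% = median of DMSO wells and -100% = zero luminescence signal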
AHR act: human AHR activation | AHR-responsive luciferase reporter cells, luminescence | P35869 | activation, % at 5 µM | actives 2.5% (n = 320,000); in the data active = activation above about 47%;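 also: 0% = vehicle wells and 100% = reference agonist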
DAX1 inh: inhibitors of human orphan nuclear receptor DAX1 (NR0B1); actives 0.99% (n = 340,000); P51843; inhibition, % at 6.75 µM; AID 504766; HEK293 Gal4-DAX1 luciferase reporter, luminescence;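 active = inhibition above the mean over all tested compounds plus 3 SD, cut at about 4.2% in these data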;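 also: 0% = DAX1-transfected cells with DMSO and 100% = empty-vector control cells with DMSO; inhibition shows as a rise in luminescence from relieved DAX1 repression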
GAA850 FXN act: frataxin GAA850 promoter activation. activation, % at 6 µM. HEK293 lucGAA850 FXN promoter luciferase reporter, 24 h; percent of 10 µM SAHA response. AID 540364. actives 0.56% (n = 360,000);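 active = activation above the average of all compounds screened plus 3 SD, cutoff fixed separately per campaign, cut at about 7.5% in these data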;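 also: 0% = DMSO wells and 100% = 10 µM SAHA wells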
HSF1 activator: increases HSF-1 driven luciferase reporter signal. NIH3T3-HGL HSF-1 luciferase reporter, MG132, 8 h; 100% = twice DMSO control signal. AID 504408. actives 1.7% (n = 300,000). activation, % at 9 µM;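 active = mean replicate activation of at least 50% with a set share of replicates each reaching 50%; inconclusive = only one of those two conditions met; inactive = mean below 50% and too few replicates reaching it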;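 also: 0% = median of the neutral control wells and 100% = twice that signal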
Active calls of the source: *.

Screening COc1ccc(OCCC(=O)OCC(=O)Nc2cccc(S(=O)(=O)N3CCCCC3)c2)cc1 returned AHR act 1.0, DAX1 inh 0.5 and GAA850 FXN act -0.2.
Screening S=c1[nH]nc(-c2ccccc2)n1/N=C/c1ccc(Cl)cc1 returned HSF1 inhib -6.5, DAX1 inh 0.4, GAA850 FXN act 1.1 and HSF1 activator -0.7.
COc1cccc(-c2c(C#N)c(N)nc3c2c(C)nn3-c2ccccc2)c1O was read as HSF1 inhib 52.0, AHR act 11.5, DAX1 inh -0.5, GAA850 FXN act 2.9 and HSF1 activator 62.7*.
`c1csc(-c2cnc3ccccc3n2)c1` gave HSF1 inhib 11.0, AHR act 13.4, DAX1 inh 2.1, GAA850 FXN act 4.2 and HSF1 activator 52.8*.
For CN(CC(=O)Nc1ccccc1Br)C(=O)c1ccccc1OCc1ccc(Cl)cc1 the results were DAX1 inh -0.9 and GAA850 FXN act 0.4.
COc1cccc(-c2sc3ccc(OC)cc3c2C#CC(C)(C)O)c1 was read as AHR act 13.9, DAX1 inh 0.3 and GAA850 FXN act 3.3.
Screening COc1ccc(NC(=O)CN(C)C(=O)CNC(=O)c2ccc(C)s2)cc1 returned HSF1 inhib 1.1, AHR act 1.5, DAX1 inh 0.3, GAA850 FXN act -0.9 and HSF1 activator 1.2.
Screening CN1CCc2c(OCC(=O)NC3CCCCC3)cccc2C1=O returned HSF1 inhib -0.2, AHR act 0.6, DAX1 inh 0.0, GAA850 FXN act 0.6 and HSF1 activator 6.7.
O=[N+]([O-])c1ccc(N=Cc2sc3ccccc3c2O)cc1 was read as HSF1 inhib -84.1*, AHR act 27.5, DAX1 inh -1.4, GAA850 FXN act 2.6 and HSF1 activator -87.0.
For COc1ccc(C)cc1S(=O)(=O)N(C)CC(=O)N1CCCC1 the results were HSF1 inhib -4.4, AHR act -0.8, DAX1 inh 4.8*, GAA850 FXN act 0.2 and HSF1 activator 10.4.
For Cn1cc([N+](=O)[O-])c(C(=O)N/N=C\c2c[nH]c3ccccc23)n1 the results were HSF1 inhib -5.2, AHR act 43.9, DAX1 inh 0.7, GAA850 FXN act -0.2 and HSF1 activator 28.5.
COc1ccc(C)cc1NS(=O)(=O)c1ccc(NC(=O)CN(c2cc([N+](=O)[O-])ccc2C)S(C)(=O)=O)cc1 was read as HSF1 inhib 17.9, AHR act 47.7*, DAX1 inh -3.2, GAA850 FXN act -1.5 and HSF1 activator 20.9.
`Nc1ccccc1SCc1c(Cl)cccc1Cl` gave HSF1 inhib 0.9, AHR act 50.2*, DAX1 inh -0.1, GAA850 FXN act -1.1 and HSF1 activator 6.4.
For O=C(N/N=C/c1ccc(OC(=O)c2ccco2)cc1)c1ccc[n+]([O-])c1 the results were HSF1 inhib -6.1, AHR act 3.4, DAX1 inh 0.4, GAA850 FXN act 1.6 and HSF1 activator -12.8.
`CC(=O)c1c(C(C)=O)c(C)n(-c2nc(-c3ccc(Br)cc3)c(C)s2)c1C` gave HSF1 inhib -5.8, AHR act 56.4*, DAX1 inh 0.6, GAA850 FXN act 0.7 and HSF1 activator 2.4.
CN(C(=O)c1ccccc1[N+](=O)[O-])c1ccccc1C(=O)NCc1ccccc1 was read as HSF1 inhib 0.9, AHR act 3.1, DAX1 inh 0.7, GAA850 FXN act 4.2 and HSF1 activator 1.1.
`COc1ccc(CN2CCNC(=O)C2CC(=O)N(Cc2nccn2C)C(C)C)c(OC)c1` (centres undefined) gave HSF1 inhib -4.6, AHR act -0.4, DAX1 inh 4.4*, GAA850 FXN act -1.1 and HSF1 activator -14.9.
Screening O=C(CSc1nnc(-c2ccc(Br)o2)n1Cc1ccccc1)c1ccccc1F returned HSF1 inhib 31.7, AHR act 6.2, DAX1 inh 2.4, GAA850 FXN act 1.4 and HSF1 activator 72.4*.
COC(=O)C1=C(C)N(C)C(=O)NC1c1cc(Cl)cc(Cl)c1OC (centres undefined) was read as AHR act -2.0, DAX1 inh 0.1 and GAA850 FXN act -0.7.
For CSc1ccc(S(=O)(=O)N2CCC(C(=O)N3CCc4ccccc4C3)CC2)cc1 the results were HSF1 inhib -0.5, AHR act 0.3, DAX1 inh 0.6, GAA850 FXN act 0.2 and HSF1 activator -10.1.
For O=C(c1cccs1)N(C(=O)c1cccs1)c1ccc(Br)cn1 the results were HSF1 inhib 15.7, AHR act 10.6, DAX1 inh 1.6, GAA850 FXN act 2.2 and HSF1 activator 15.0.
For Cc1cc(Nc2nc(Cl)c(Cl)cc2Cl)n(-c2ccccc2)n1 the results were HSF1 inhib -7.5, AHR act 67.8*, DAX1 inh 1.8, GAA850 FXN act 1.4 and HSF1 activator 9.6.
`CN1CCN(S(=O)(=O)c2cccc(C(=O)N(C)CC(=O)Nc3ccc(F)c(F)c3F)c2)CC1` gave HSF1 inhib 4.0, AHR act -1.0, DAX1 inh -1.4, GAA850 FXN act 0.8 and HSF1 activator 3.6.
For COc1ccccc1/C=N/N(C(C)=O)c1nc(-c2ccc(F)cc2)cs1 the results were HSF1 inhib -0.9, AHR act 55.9*, DAX1 inh 2.7, GAA850 FXN act 0.7 and HSF1 activator -7.2.
For CC(C)N1CCC2(CC1)N=C(c1ccc3c(c1)OCO3)CC(c1cc(Cl)ccc1O)N2 (centres undefined) the results were HSF1 inhib -1.8, AHR act 76.2*, DAX1 inh -2.1, GAA850 FXN act 1.1 and HSF1 activator 31.4.
`O=C(OC1CCOC1=O)c1ccc(N2CCCC2)c([N+](=O)[O-])c1` (centres undefined) gave HSF1 inhib -8.3, AHR act 0.8, DAX1 inh 0.4, GAA850 FXN act 2.1 and HSF1 activator 0.0.
COC(=O)C1=C(C)N(Cc2ccc(C)cc2)C(=O)/C1=C\c1cc(OC)c(OC)c(OC)c1 was read as HSF1 inhib 71.7, AHR act 8.2, DAX1 inh -0.8, GAA850 FXN act 0.3 and HSF1 activator 97.8*.
Screening O=[N+]([O-])c1ccc(/C=N\N2CCN(c3ccc(Cl)cc3)CC2)cc1 returned HSF1 inhib -6.5, AHR act -3.3, DAX1 inh 0.2, GAA850 FXN act -1.6 and HSF1 activator 5.1.
Screening CCCCc1nc2cc(C(=O)N3CCC(OC)CC3)ccc2o1 returned HSF1 inhib 2.5, AHR act 2.6, DAX1 inh 1.7, GAA850 FXN act 2.5 and HSF1 activator -14.6.
For Cc1nn(-c2ccccn2)c2c1C(=O)C(Br)CC2 (centres undefined) the results were DAX1 inh -0.8 and GAA850 FXN act -3.1.
COc1cc(OC)c(/C=C2\C(=O)Nc3ccccc32)c(OC)c1 was read as AHR act 78.9*.
For Cc1ccc(NC(=O)CSc2nnc(C)n2C2CC2)cc1S(=O)(=O)N1CCOCC1 the results were AHR act -1.2, DAX1 inh -0.2 and GAA850 FXN act -2.0.
COc1ccc(-n2cnc3cc(C(=O)NCCN4CCOCC4)ccc32)cc1 was read as HSF1 inhib -4.0, AHR act 3.0, DAX1 inh -0.3, GAA850 FXN act 2.7 and HSF1 activator -1.5.
COC(=O)CCc1c(C)c(C(=O)c2cc(OC)c(OC)c(OC)c2)c2ccccn12 was read as HSF1 inhib -0.4, AHR act 1.2, DAX1 inh 0.8, GAA850 FXN act -0.2 and HSF1 activator 2.8.
Cc1cc2nc(-c3ccc(SCc4ccccn4)nc3)[nH]c2cc1C was read as HSF1 inhib 18.8, AHR act 48.5*, DAX1 inh -1.2, GAA850 FXN act -1.5 and HSF1 activator 23.9.
Nc1cnn(Cc2ccc(F)cc2)c1 was read as HSF1 inhib 29.6, AHR act 1.6, DAX1 inh 1.0, GAA850 FXN act 0.1 and HSF1 activator 56.3*.
